Results published in PubChem BioAssay (EPA / NIEHS).
Results filed as inconclusive are left out. The source made the active and inactive calls. How the source made its calls: active means hit-call score of the fitted dose curve at least 0.9, where 1 is the maximum; inconclusive means response in the unintended direction; inactive means score below 0.9.

What was measured:
[1] = target: Glucocorticoid receptor (Homo sapiens) (UniProt P04150); experiment: NVS_NR_hGR: NovaScreen (NVS) Nuclear Receptor Binding Assay for human Glucocorticoid Receptor (GR) (AID 2283363);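 on AC50: activity is loss of specific radioligand binding signal relative to DMSO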
Glucocorticoid receptor (Homo sapiens), sequence (P04150 whole entry, looked up): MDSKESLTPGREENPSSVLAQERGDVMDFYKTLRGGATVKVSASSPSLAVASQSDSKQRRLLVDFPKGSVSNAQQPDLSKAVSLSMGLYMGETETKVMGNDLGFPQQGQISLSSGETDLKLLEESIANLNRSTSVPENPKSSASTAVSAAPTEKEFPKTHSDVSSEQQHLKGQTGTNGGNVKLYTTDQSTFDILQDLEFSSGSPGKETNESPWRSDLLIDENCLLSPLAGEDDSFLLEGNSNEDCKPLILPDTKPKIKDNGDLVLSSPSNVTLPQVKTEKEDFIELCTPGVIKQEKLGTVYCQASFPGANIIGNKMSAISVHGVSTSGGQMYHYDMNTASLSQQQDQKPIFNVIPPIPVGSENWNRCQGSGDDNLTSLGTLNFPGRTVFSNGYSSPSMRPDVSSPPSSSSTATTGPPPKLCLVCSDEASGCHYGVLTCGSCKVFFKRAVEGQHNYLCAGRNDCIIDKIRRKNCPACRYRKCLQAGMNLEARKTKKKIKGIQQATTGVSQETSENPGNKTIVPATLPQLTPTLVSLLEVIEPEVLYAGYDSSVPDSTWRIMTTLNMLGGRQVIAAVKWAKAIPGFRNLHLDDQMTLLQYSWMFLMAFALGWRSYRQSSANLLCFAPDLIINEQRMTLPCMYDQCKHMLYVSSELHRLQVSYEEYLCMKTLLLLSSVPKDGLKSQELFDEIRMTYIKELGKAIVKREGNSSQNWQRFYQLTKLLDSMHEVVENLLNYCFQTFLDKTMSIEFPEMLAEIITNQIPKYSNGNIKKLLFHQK
How it was run: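 Single-readout cell-free binding: radioligand plus extracted receptor, 16-hour dosing, filter radiodetection; 25 uM duplicate primary, concentration series secondary.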

[2] = target: human Adenosine Transporter (Adot), SLC29A1 (gene 2030) (UniProt Q99808); experiment: NVS_TR_hAdoT: NovaScreen (NVS) Transporter Assay for human Adenosine Transporter (Adot) (AID 2283368)
human Adenosine Transporter (Adot), SLC29A1 (gene 2030), sequence (Q99808 whole entry, looked up): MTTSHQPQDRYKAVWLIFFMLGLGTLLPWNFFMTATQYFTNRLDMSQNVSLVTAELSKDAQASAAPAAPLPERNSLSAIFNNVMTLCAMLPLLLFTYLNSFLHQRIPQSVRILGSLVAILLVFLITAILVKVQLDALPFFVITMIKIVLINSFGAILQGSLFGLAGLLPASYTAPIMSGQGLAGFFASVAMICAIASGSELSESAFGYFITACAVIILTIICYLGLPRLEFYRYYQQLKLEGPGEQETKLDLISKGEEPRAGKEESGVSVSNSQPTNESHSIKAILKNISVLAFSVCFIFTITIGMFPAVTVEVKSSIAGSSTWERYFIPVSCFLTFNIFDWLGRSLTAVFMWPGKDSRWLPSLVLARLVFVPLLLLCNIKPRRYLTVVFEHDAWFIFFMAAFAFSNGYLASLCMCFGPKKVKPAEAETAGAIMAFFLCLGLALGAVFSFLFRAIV
How it was run: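 Binding displacement on U937 extracted protein, read 1 h post-dose by filtration and scintillation counting. Primary duplicate test at 25 uM, then singleton concentration series with 50 uM top; DMSO baseline.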

[3] = target: Peroxisome proliferator-activated receptor gamma (Homo sapiens) (UniProt P37231); experiment: NVS_NR_hPPARg: NovaScreen (NVS) Nuclear Receptor Binding Assay for human Peroxisome Proliferator-activated Receptor gamma (PPARg) (AID 2283370)
Peroxisome proliferator-activated receptor gamma (Homo sapiens), sequence (P37231 whole entry, looked up): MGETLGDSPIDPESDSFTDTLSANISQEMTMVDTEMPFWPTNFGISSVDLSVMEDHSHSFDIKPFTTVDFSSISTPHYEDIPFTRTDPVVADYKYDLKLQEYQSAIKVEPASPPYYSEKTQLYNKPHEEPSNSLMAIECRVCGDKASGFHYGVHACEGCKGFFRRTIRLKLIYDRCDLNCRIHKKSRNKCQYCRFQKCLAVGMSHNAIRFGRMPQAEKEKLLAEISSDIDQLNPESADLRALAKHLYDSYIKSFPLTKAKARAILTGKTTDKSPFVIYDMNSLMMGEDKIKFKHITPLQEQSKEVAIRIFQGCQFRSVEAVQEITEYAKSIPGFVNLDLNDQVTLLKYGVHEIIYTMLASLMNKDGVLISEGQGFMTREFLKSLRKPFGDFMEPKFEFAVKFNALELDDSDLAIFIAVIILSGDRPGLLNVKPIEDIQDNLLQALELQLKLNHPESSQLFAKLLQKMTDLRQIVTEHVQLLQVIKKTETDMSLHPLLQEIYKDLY
How it was run: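 Fluorescence polarization measures competitive binding to extracted PPARg in a cell-free format. Reading is taken at 2 h; activity is signal loss relative to DMSO. Screening at 25 uM in duplicate preceded confirmatory dose series.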

[4] = target: Nuclear receptor subfamily 1 group I member 2 (Homo sapiens) (UniProt O75469); experiment: NVS_NR_hPXR: NovaScreen (NVS) Nuclear Receptor Binding Assay for human Pregnane X Receptor (PXR) (AID 2283365);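 further: a drop in FRET signal versus DMSO baseline means the compound binds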
Nuclear receptor subfamily 1 group I member 2 (Homo sapiens), sequence (O75469 whole entry, looked up): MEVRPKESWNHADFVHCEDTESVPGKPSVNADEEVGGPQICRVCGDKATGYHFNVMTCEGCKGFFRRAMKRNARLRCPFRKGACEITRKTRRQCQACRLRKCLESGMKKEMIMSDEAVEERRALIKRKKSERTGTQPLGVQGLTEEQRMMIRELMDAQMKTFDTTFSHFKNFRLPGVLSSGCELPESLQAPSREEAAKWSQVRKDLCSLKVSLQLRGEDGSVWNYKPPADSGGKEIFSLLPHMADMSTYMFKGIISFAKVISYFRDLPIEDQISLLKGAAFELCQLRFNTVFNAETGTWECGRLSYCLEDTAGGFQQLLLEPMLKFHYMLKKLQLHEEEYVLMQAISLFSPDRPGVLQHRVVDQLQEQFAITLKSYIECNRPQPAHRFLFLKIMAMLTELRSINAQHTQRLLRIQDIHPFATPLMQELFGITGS
How it was run: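 Binding was measured by time-resolved fluorescence resonance energy transfer after a 2 h exposure of extracted human PXR protein without cells. Compounds were first tested at 25 uM in duplicate, with concentration series for actives; DMSO defined baseline.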

[5] = tested on: guinea pig Dopamine Transporter (DAT), gene 100714898; experiment: NVS_TR_gDAT: NovaScreen (NVS) Transporter Assay for guinea pig Dopamine Transporter (DAT) (AID 2283369);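 further: active compounds lower bound radioligand signal relative to DMSO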
How it was run: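 Test chemicals were incubated 2 h with guinea pig striatal membranes and a radioligand; bound label was separated by filtration and counted. Screening ran at 25 uM, followed by concentration-response testing to a 50 uM maximum.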

[6] = target: rat Androgen Receptor (AR), Ar (gene 24208) (UniProt P15207); experiment: NVS_NR_rAR: NovaScreen (NVS) Nuclear Receptor Binding Assay for rat Androgen Receptor (AR) (AID 2283366)
rat Androgen Receptor (AR), Ar (gene 24208), sequence (P15207 whole entry, looked up): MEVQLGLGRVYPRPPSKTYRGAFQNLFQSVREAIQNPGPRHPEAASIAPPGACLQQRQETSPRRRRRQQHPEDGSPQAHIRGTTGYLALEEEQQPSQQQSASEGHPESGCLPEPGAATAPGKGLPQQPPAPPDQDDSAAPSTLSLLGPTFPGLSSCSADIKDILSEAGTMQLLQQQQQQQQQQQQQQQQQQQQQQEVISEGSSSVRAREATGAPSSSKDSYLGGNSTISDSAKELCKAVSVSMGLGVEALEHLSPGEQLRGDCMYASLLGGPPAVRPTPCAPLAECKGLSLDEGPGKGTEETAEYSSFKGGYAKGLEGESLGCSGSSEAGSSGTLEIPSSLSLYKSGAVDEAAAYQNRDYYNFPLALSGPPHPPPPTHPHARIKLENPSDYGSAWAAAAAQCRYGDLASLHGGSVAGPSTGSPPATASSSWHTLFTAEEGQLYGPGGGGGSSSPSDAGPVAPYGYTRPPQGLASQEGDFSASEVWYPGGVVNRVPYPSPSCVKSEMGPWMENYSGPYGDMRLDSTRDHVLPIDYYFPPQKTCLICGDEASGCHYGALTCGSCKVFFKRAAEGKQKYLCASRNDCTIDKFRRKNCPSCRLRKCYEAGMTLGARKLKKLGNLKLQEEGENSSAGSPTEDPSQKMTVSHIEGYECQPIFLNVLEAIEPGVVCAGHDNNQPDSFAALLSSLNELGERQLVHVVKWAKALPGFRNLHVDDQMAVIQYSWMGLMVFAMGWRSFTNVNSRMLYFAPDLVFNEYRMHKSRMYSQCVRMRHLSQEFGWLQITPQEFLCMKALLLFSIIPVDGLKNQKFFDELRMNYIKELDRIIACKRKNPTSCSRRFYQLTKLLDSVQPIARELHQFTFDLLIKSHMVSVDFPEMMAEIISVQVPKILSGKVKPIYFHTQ
How it was run: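 Actives from a duplicate single-concentration (25 uM) primary run went on to concentration series. Displacement of radioligand was counted by filtration and scintillation, 18 h post-dose, using prostate extracts from testosterone-pretreated rats, with DMSO as baseline.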

[7] = target: human Serotonin Transporter (SERT), SLC6A4 (gene 6532) (UniProt P31645); experiment: NVS_TR_hSERT: NovaScreen (NVS) Transporter Assay for human Serotonin Transporter (SERT) (AID 2283372)
human Serotonin Transporter (SERT), SLC6A4 (gene 6532), sequence (P31645 whole entry, looked up): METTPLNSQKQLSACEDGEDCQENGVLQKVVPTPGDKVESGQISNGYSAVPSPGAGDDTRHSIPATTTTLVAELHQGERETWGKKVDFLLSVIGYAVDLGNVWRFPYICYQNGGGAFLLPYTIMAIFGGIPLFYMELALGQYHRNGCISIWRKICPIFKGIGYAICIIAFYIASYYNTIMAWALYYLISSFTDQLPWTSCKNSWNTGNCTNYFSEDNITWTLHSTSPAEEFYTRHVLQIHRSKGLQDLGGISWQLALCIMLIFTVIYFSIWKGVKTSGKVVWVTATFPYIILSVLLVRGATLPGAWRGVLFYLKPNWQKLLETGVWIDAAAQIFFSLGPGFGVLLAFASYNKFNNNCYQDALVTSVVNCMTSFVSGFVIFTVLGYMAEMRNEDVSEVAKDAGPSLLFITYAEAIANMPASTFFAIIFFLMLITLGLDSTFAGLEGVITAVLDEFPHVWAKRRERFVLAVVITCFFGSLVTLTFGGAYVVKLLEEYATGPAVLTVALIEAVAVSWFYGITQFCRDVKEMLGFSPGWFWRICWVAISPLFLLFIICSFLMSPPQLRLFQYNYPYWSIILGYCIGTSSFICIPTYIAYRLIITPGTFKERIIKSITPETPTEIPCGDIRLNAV
How it was run: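 Human platelet membrane preparation; displacement of radioligand from serotonin transporter measured after 1 h by filtration and scintillation counting. Single 25 uM duplicate screen, then concentration series for actives, with DMSO as negative baseline.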

[8] = target: human Thyroid Receptor Alpha (TRa), THRA (gene 7067) (UniProt P10827); experiment: NVS_NR_hTRa_Antagonist: NovaScreen (NVS) Nuclear Receptor Binding Assay for human Thyroid Receptor Alpha Antagonism (TRa) (AID 2283362)
human Thyroid Receptor Alpha (TRa), THRA (gene 7067), sequence (P10827 whole entry, looked up): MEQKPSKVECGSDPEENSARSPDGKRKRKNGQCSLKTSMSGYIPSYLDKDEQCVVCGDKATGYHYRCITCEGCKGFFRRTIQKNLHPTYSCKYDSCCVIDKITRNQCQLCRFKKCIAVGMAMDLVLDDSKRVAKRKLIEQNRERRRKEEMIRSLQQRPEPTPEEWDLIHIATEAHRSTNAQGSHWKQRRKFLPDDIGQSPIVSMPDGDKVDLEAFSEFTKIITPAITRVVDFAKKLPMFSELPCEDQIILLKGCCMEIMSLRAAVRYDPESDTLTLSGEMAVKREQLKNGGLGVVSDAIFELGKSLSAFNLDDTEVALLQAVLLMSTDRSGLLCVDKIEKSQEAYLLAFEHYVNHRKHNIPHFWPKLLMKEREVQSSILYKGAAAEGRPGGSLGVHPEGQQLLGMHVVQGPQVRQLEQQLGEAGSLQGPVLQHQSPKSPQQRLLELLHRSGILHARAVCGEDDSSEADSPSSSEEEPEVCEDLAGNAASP
How it was run: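 Chemicals were first screened in duplicate at 25 uM, then actives were retested in concentration series. Binding to the extracted receptor was measured 1 h after dosing by AlphaLISA chemiluminescence, with decreased signal versus DMSO scored as activity.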

[9] = target: guinea pig Sigma Receptor, Non-selective Binding, SIGMAR1 (gene 100135589) (UniProt Q60492); experiment: NVS_OR_gSIGMA_NonSelective: NovaScreen (NVS) Nuclear Receptor Binding Assay for guinea pig Sigma Receptor, Non-selective Binding (AID 2283367)
guinea pig Sigma Receptor, Non-selective Binding, SIGMAR1 (gene 100135589), sequence (Q60492 whole entry, looked up): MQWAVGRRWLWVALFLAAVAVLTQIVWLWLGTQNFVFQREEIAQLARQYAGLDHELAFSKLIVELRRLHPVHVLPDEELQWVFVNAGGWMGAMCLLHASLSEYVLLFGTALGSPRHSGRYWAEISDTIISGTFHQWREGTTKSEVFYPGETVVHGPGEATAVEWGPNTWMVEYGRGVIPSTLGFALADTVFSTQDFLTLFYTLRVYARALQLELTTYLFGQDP
How it was run: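 Test chemicals were screened in duplicate at 25 uM, then in concentration series if active, against radioligand binding to guinea pig brain membranes; filtration and scintillation counting at 1 h measured remaining bound ligand.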

[10] = tested on: rat Norepinephrine Transporter (NET), gene 83511; experiment: NVS_TR_rNET: NovaScreen (NVS) Transporter Assay for rat Norepinephrine Transporter (NET) (AID 2283373)
How it was run: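 Competitive radioligand displacement at the rat NET using forebrain membrane preparations, 1 h incubation, filter-based scintillation readout. Primary testing in duplicate at a single 25 uM concentration; confirmed actives retested across concentrations.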

COc1ccc(-n2nc(C(F)F)cc2-c2ccc(S(C)=O)cc2)cc1 (stereo unspecified)
AC50 [1]: 16.7 µM (active) | AC50 [2]: 33.2 µM (active) | outcome [3]: inactive

CC(=O)OCCC(C)C
outcome [4]: inactive | outcome [5]: inactive

COc1ccc2sc(C(=O)Nc3nnn[nH]3)c(OC(C)C)c2c1
outcome [1]: inactive | AC50 [3]: 5.14 µM (active)

O=P(OC(CCl)CCl)(OC(CCl)CCl)OC(CCl)CCl
AC50 [1]: 15.5 µM (active)

CCc1cc(SCc2sc(-c3ccc(C(F)(F)F)cc3)nc2CN2CCN(c3ccc(OC)cc3)CC2)ccc1OCC(=O)O
AC50 [1]: 1.57 µM (active) | AC50 [2]: 10.8 µM (active) | AC50 [5]: 15.2 µM (active) | AC50 [3]: 7.42 µM (active)

CCOc1cccc(-n2cc(C(=O)N3CCN(c4cc(C(=O)O)c5ccccc5c4)CC3)nc2-c2ccc(C)cc2)c1
AC50 [1]: 14.6 µM (active) | AC50 [6]: 13.5 µM (active) | AC50 [2]: 14.8 µM (active) | AC50 [5]: 23.8 µM (active) | outcome [3]: inactive | AC50 [7]: 34.2 µM (active)

CNS(=O)(=O)c1cc(C(=O)N2CCC(CCN3C4CCC3CC(n3c(C)nc5ccccc53)C4)(c3cccc(F)c3)CC2)c(Cl)cc1F (stereo unspecified)
outcome [8]: inactive | outcome [3]: inactive

CN(C)c1ccc(Cc2ccc(N(C)C)cc2)cc1
outcome [4]: inactive | AC50 [9]: 5.19 µM (active)

Nc1ccc(Nc2ccccc2)cc1
AC50 [1]: 14.6 µM (active) | AC50 [5]: 25 µM (active)

CCOC(=O)c1ccc(C2CCC(NC[C@H](O)COc3ccc(O)c(NS(C)(=O)=O)c3)CC2)cc1 (stereo partly specified)
outcome [1]: inactive | AC50 [5]: 8.87 µM (active) | outcome [3]: inactive | AC50 [7]: 14.9 µM (active) | AC50 [10]: 7.29 µM (active)

Cn1cnc([N+](=O)[O-])c1Sc1ncnc2nc[nH]c12
outcome [8]: inactive | outcome [3]: inactive
